Results from PubChem BioAssay (NCI).
This is part of a sample that, as a whole, favours compounds with a hit. Of some 83,000 tested, about 20% had one in any assay.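 Single-dose data. Exposure time 48 hours. Values below 10 considered active.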 Calls of active or inactive are those of the source.

tested on: MDA-MB-468 breast; assay: NCI-60 one-dose screen, 48 h (100 = growth as untreated, 0 = no growth, -100 = all killed); conditions: 10 µM unless noted

Compound	growth
CCN(CC)c1nc(SCc2ccccc2Cl)ncc1C	69.6% (inactive)
Nc1ccc(Nc2ncnc3sc4c(c23)CCN(Cc2ccccc2)C4)cc1	90.4% (inactive)
O=C(Nc1ccc(-n2ccc3c(NC(=O)c4ccccc4)nccc32)cc1)c1ccc(Cl)c(C(F)(F)F)c1	-9.71% (active)
CC1CC(=O)OC(C)C1 (stereo not given)	99.6% (inactive)
CCN(CC)c1ccc(/C=N\NC(=O)c2cccc(Nc3ccnc(C(F)(F)F)c3)c2)c(O)c1	24.6% (inactive)
OC1OC(COC(c2ccccc2)(c2ccccc2)c2ccccc2)C(O)C(O)C1O (stereo not given)	89.7% (inactive)
Cc1cc(NS(=O)(=O)c2ccc(-c3cnc(C4CC4)o3)cc2)ccc1I	3.98% (active)
COc1ccc(C2CC(c3cnccn3)=NN2)cc1OC (stereo not given)	105% (inactive)
Cc1c(Cl)cccc1S(=O)(=O)Nc1ccc2c(c1)C(=O)N(C1CCC(=O)NC1=O)C2=O (stereo not given)	27.2% (inactive)
CC1=C2[C@@H](CC1)[C@]1(C)O[C@@](C(C)C)(C[C@H]1OC(=O)[C@H](C)O)[C@H]2OC(=O)/C=C/c1ccccc1	86.9% (inactive)
Nc1nc(-c2ccccc2)nc(N)c1N=O	72.4% (inactive)
O=C(Nc1ccc(-n2ccc3c(NC(=O)c4ccccc4)ncnc32)cc1)Nc1cccc(Cl)c1Cl	-35.7% (active)
CCN1C(=O)N(CC)C2C1NN=C1SC(c3ccccc3)=CC(=O)N12 (stereo not given)	5.17% (active)
O=C(/C=C\c1ccc(OCCCCCC[P+](c2ccccc2)(c2ccccc2)c2ccccc2)cc1)c1ccc2c(c1)OCCO2	-38.6% (active)
Oc1ccc(CN(Cc2ccc(C(F)(F)F)cc2)Cc2ccc(O)c3ncccc23)c2cccnc12	4.04% (active)
COc1cc(NC(=O)CCl)ccc(=O)c1	75.6% (inactive)
O=c1ccc(=O)n(-c2nc(-c3ccc([N+](=O)[O-])cc3)cs2)[nH]1	99.3% (inactive)
Cn1c2nc3ccccc3c-2cc2ccccc21	41.3% (inactive)
O=C1NC(=S)NC(=O)C1=Cc1cccc(C=C2C(=O)NC(=S)NC2=O)c1	103% (inactive)
C#Cc1ccc(-n2c(/C=C/c3ccc(Cl)c(F)c3)nc3ncccc3c2=O)cc1	-74.5% (active)

Compound	growth
N=C(N)c1ccc(-c2cc(Cl)cc(Cl)c2)cn1	78.7% (inactive)
COc1cc(OC)c(C2SCC(=O)N2Nc2ncnc3ccccc23)cc1OC (stereo not given)	111% (inactive)
Cc1ccccc1N1CCN(C2=C(Cl)C(=O)c3ncccc3C2=O)CC1	-68.8% (active)
CCCCCCCCCCCCCCCCn1cc[n+](C)c1	-79% (active)
O=C1CSC(c2ccccc2O)N1c1nnc(Cn2ccnc2)o1 (stereo not given)	59.1% (inactive)
CC(/C=C/c1ccccc1)=N/NC(=O)c1ccncc1	98.8% (inactive)
CN(C)CCCn1c2c(c3cc(-c4cccc(S(N)(=O)=O)c4)ccc3c1=O)C(=O)c1ccccc1-2	88.5% (inactive)
CC1=C(CCCOC(=O)NCCCl)C2=C(C)C3(CC3)[C@@](C)(O)C(=O)C2=C1	-55% (active)
COc1cccc(OC)c1Oc1c(-c2nc3ccccc3s2)c(C)nn1-c1ccccc1	71.2% (inactive)
O=C(Nn1c2c(sc1=NC1CC1)C(=O)c1ccccc1C2=O)c1cc2ccc1CCc1ccc(cc1)CC2	32.4% (inactive)
Oc1ccc(N=Cc2ccccc2O)cc1	93.3% (inactive)
CCCCCCC(C)N(CC(C)(C)O)C(=O)c1ccc([N+](=O)[O-])cc1 (stereo not given)	96.1% (inactive)
CCc1ccccc1NC(=O)/C(C#N)=C/c1ccc(OC)cc1	108% (inactive)
CC1=C(O)C(=O)C(C(C#N)(C#N)C(C#N)C#N)C1 (stereo not given)	102% (inactive)
CC[C@H](Nc1ncnc2nc[nH]c12)c1nc2cccc(NCc3ccc(C(=O)NO)nc3)c2c(=O)n1-c1ccccc1	11.1% (inactive)
O=S(=O)(Nc1cccc2ccccc12)c1ccc(-c2cnc(C3CC3)o2)cc1	0.881% (active)
COc1cc(/C=C/c2cc(O)c3cc(C(C)=O)c(=O)oc3c2)cc2c1O[C@]1(C)CC[C@@H](O)C(C)(C)[C@H]1C2	65% (inactive)
Cc1ncc(C(=O)Nc2ccc(CN3CCN(C)CC3)c(C(F)(F)F)c2)cc1C#Cc1cnc(NC2CC2)c2ncccc12	32% (inactive)
COc1ccccc1C(C[N+](=O)[O-])c1c(-c2ccccc2)[nH]c2cc(C)ccc12 (stereo not given)	44.4% (inactive)
Fc1ccc(-c2nn(-c3ccccc3)cc2-c2nc3ccccc3o2)cc1	-21.2% (active)
